Pol eta inh-1: blocks human DNA polymerase eta activity. Q9Y253. recombinant Pol eta, fluorescent DNA replication assay. Potency, µM (series often up to 114 µM), inactives show at the highest dose activity change, negative = inhibition, hits mostly inhibitors. hit rate 1.2% among 390,000; further: potency means the concentration at half of the fitted maximal effect; on the % scale 0 is the no-effect control and ±100 the full control effect
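Pol eta (10 nM) was preincubated with compounds for 15 min at room temperature, after which fluorescent replication substrate (50 nM final) was added to start the reaction. Fluorescence was read kinetically at 0 and 10 min.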
Pol beta inh: DNA polymerase beta (human) inhibition; P06746; Pol beta primer extension/strand displacement, fluorescence kinetic; Potency, µM (highest dose often 114 µM), for inactives: top-dose activity change, negative = inhibition, hits mostly inhibitors; hit rate 1.3% among 340,000; further: potency means the concentration at half of the fitted maximal effect; on the % scale 0 is the no-effect control and ±100 the full control effect
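Curves were derived by four-parameter Hill fits of normalized qHTS data. The kinetic fluorescent primer-extension read was taken at 0 and 10 min after 50 nM substrate, following a 15 min room-temperature preincubation of 10 nM enzyme with compounds.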
WRN inhibitor: WRN helicase (human) inhibition; AID 651768; WRN helicase unwinding, fluorescent forked duplex, kinetic; Potency, µM (titrated, usually from 114 µM), for inactives: at the highest dose activity change, negative = inhibition, most hits filed as inhibitors; hit rate 0.46% among 360,000; further: potency means the concentration at half of the fitted maximal effect; on the % scale 0 is the no-effect control and ±100 the full control effect; nearly all actives have a fitted effect of over 55% in size
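WRN at 20 nM final preincubated with compound 15 min at room temperature; reaction started with 100 nM fluorophore/quencher forked duplex oligonucleotide and 2 mM ATP final. Unwinding followed kinetically by red fluorescence (ex 525, em 598 nm).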
POLI inh: inhibitors of human DNA polymerase iota. hit rate 1% among 390,000. Q9UNA4. Pol iota fluorescent replication assay, 10 min. AID 588590. Potency, µM (series often up to 115 µM), without a hit: at the top dose activity, negative = inhibition, most hits filed as inhibitors; further: potency means the concentration at half of the fitted maximal effect
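Fluorescent replication assay read twice, at 0 min and 10 min after adding 50 nM (final) substrate. Enzyme (10 nM) and compounds were first incubated 15 min at room temperature; enzyme-free buffer wells were negative controls.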
Pol kappa inh-1: inhibitors of human DNA polymerase kappa; Potency, µM (titrated, usually from 107 µM), without a hit: top-dose activity, negative = inhibition, most hits filed as inhibitors; hit rate 0.53% among 400,000; purified Pol kappa, fluorescent DNA synthesis assay, 10 min; AID 588579; further: potency means the concentration at half of the fitted maximal effect; on the % scale 0 is the no-effect control and ±100 the full control effect
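Readout: fluorescence, taken kinetically at 0 and 10 min. Conditions: 10 nM Pol kappa, 15 min RT compound preincubation, 50 nM substrate final. Controls: enzyme-free buffer wells.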
L3MBTL1 inh: L3MBTL1 (human) inhibition; Potency, µM (titrated, usually from 57.1 µM), without a hit: at the top dose activity, negative = inhibition, hits mostly inhibitors; AlphaScreen L3MBTL1–H3K9me1 peptide binding; hit rate 0.66% among 230,000; Q9Y468; AID 485360; further: potency means the concentration at half of the fitted maximal effect; on the % scale 0 is the no-effect control and ±100 the full control effect; nearly all actives have a fitted effect of over 60% in size
Target sequence (Q9Y468 whole entry, looked up): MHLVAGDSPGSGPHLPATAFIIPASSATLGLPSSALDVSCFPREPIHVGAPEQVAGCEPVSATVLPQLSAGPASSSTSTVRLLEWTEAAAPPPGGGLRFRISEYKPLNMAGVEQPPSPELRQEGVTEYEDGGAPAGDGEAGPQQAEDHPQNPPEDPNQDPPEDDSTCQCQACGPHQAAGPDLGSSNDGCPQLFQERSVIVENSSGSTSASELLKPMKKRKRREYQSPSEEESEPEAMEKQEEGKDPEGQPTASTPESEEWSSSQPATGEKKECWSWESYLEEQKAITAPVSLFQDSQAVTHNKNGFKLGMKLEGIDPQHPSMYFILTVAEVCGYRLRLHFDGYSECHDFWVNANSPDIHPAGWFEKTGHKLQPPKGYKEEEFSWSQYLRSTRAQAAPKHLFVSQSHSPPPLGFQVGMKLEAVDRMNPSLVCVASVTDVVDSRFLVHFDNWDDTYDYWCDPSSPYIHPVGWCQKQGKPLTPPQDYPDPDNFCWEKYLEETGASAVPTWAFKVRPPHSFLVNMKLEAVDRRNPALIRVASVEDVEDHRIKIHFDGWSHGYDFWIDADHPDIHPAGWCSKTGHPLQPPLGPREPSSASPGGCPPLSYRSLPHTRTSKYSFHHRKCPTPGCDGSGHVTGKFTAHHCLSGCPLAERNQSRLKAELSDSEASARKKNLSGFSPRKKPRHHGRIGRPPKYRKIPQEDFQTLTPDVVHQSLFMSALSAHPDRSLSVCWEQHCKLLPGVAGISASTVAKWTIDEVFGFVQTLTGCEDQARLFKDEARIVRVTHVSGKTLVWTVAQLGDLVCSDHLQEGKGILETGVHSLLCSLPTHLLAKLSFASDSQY
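AlphaScreen assay: L3MBTL1 (50 nM final) was preincubated 30 min at room temperature with biotinylated H3(1-15)K9me1 peptide (75 nM final), then 30 min with library compounds; streptavidin donor and nickel chelate acceptor beads (10 ug/mL final) added, 30 min dark.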
GALK inh confirm: galactokinase (human) inhibition, confirmation | shares compounds with Pol eta inh-1 | purified GALK, Kinase-Glo ATP depletion luminescence | Potency, µM (top dose mostly 115 µM), without a hit: at the top dose activity, negative = inhibition, actives largely listed as inhibitors | hit rate 70% among 150 | AID 2015
GALK redox cs: generates H2O2 by redox cycling, flagging GALK artifacts | shares compounds with Pol eta inh-1 | Potency, µM (top dose mostly 115 µM), without a hit: at the top dose activity change, negative = H2O2 signal, actives largely listed as inhibitors | Phenol red-HRP H2O2 redox cycling, absorbance 600 nm | hit rate 40% among 150
HEK293 tox: HEK-293 cytotoxicity, GALK inhibitor secondary. shares compounds with Pol eta inh-1. HEK-293 viability, ATP luminescence (CellTiter-Glo), 24/48 h. Potency, µM (top dose mostly 46.1 µM), without a hit: top-dose activity change, negative = cytotoxicity, actives largely listed as inhibitors. hit rate 10% among 170. AID 2547; further: potency means the concentration at half of the fitted maximal effect; on the % scale 0 is the no-effect control and ±100 the full control effect
Pol kappa inh-2: confirmation of human DNA polymerase kappa inhibitors; shares compounds with Pol eta inh-1; purified Pol-kappa, fluorescent strand-displacement substrate; Potency, µM, hits mostly inhibitors; hit rate 76% among 920; further: potency means the concentration at half of the fitted maximal effect
Pol eta inh-2: Pol eta (human) inhibition, cherry-pick confirmation | shares compounds with Pol eta inh-1 | Pol eta primer extension, TAMRA/BHQ fluorescence, 10 min | Potency, µM, most hits filed as inhibitors | hit rate 64% among 2,600; further: potency means the concentration at half of the fitted maximal effect
* hit, by the source's call; u = inconclusive; x = not tested or not shown; [ ] = dose if it differs, or a comment. This is a sample that favours compounds with a hit; in the whole collection about 2.5% have one here. The call rests on the fitted dose curve; in most records, active means well fitted curve in the direction sought with a large enough effect; inconclusive means small, poorly fitted or top-dose-only effect, or another doubt; inactive means no such curve, though single readings can be large; an effect the other way counts as inactive or inconclusive.

SMILES	Pol eta inh-1	Pol beta inh	WRN inhibitor	POLI inh	Pol kappa inh-1	L3MBTL1 inh	Pol eta inh-2	others
CCOc1cc(C=O)cc(N=Nc2cccc([N+](=O)[O-])c2)c1O	-14%	-1%	2%	23%	-23%	-15%	x
Cc1c(Cl)cnc(NC(=O)COC(=O)c2ccc([N+](=O)[O-])s2)c1Cl	18µM*	28µM*	u	25µM*	-44%	u	85*
C/C=C\C(=O)Nc1cccc(C2=NOC3(C2)C[C@H](C(N)=O)N(C(=O)/C=C/CC)C3)c1 (stereo not given in full)	3%	32%	-7%	13%	-1%	x	x
CC(=O)NS(=O)(=O)c1ccc(NC(=O)c2cc(-c3ccc(C)c(C)c3)nc3ccccc23)cc1	22µM*	25µM*	u	-22%	-7%	-12%	76*
O=C(O)c1ccccc1-c1ccccc1C(=O)NCc1ccco1	u	4%	-5%	13%	-13%	-8%	x
C/C(=N\Nc1ccc(C(=O)O)cc1)c1ccc(Br)cc1	13µM*	20µM*	-14%	40µM*	u	u	27*
CCOc1ccc(C(=O)Nc2ccc3c(c2)C(=O)NC3=O)cc1	-15%	-1%	-1%	11%	-9%	2%	x
CC1=NN(c2ccccc2)C(=O)/C1=C/c1ccc(-c2ccc(C)c(C(=O)O)c2)o1	25µM*	x	u	u	-15%	x	u
Cc1nc(SCc2nc3ccccc3[nH]2)c2oc3cc(Br)ccc3c2n1	1%	x	x	0%	-8%	9%	x
O=C(Cc1cccs1)N(c1ccc(Br)cc1)C1C=CS(=O)(=O)C1 (stereo not given)	-5%	1%	-10%	97%	1%	6%	x
COC1CCN(Cc2c(C(=O)N3CCc4ccccc4C3)nc3ccc(Cl)cn23)CC1	-15%	36%	-10%	23%	-10%	x	x
CC1CCCC(NC(=O)CN(C)CC(=O)Nc2cccc(F)c2)C1C (stereo not given)	-7%	x	8%	23%	8%	3%	x
COc1cc(OC)c2ccc(=O)oc2c1C(CC(=O)N1CCCC1)c1ccc2c(c1)OCO2 (stereo not given)	u	45µM*	-32%	71µM*	50µM*	x	u
Cc1ccc(/C=N/Nc2ccc(C(=O)O)cc2)s1	40µM*	u	-35%	u	-26%	u	48*	Pol kappa inh-2=u
O=C(O)CCCN1C(=O)/C(=C\C(Cl)=C\c2ccccc2)SC1=S	10µM*	u	u	u	u	x	24*	Pol kappa inh-2=38*
Cc1cc(C(=O)NCc2cc(C(=O)O)co2)co1	20µM*	-7%	-16%	u	79µM*	u	30*	Pol kappa inh-2=17*
CCN(CC)c1ccc(NC(=O)CSc2ccsc2[N+](=O)[O-])c(C)c1	45µM*	25µM*	u	u	u	u	u	Pol kappa inh-2=60*
O=C(Nc1cccnc1)c1ccc2nc(-c3ccccc3)c(-c3ccccc3)nc2c1	-8%	22%	-8%	-19%	-1%	-22%	x
CS(=O)(=O)N1c2cccc3cccc(c23)S1(=O)=O	-13%	13%	8%	14%	7%	x	x
CC(=O)N1CCc2cc(Br)cc(S(=O)(=O)N3CCCCC3)c21	-21%	3%	2%	6%	-1%	x	x
COCc1cc(CN2CCCC2)c(O)c2ncccc12	-8%	-2%	0%	63%	-16%	10µM*	x	GALK inh confirm=1%;GALK redox cs=-3%;HEK293 tox=u
O=S(=O)(Nc1c(S(=O)(=O)c2ccccc2)c2nc3ccccc3nc2n1C1CCCCC1)c1ccccc1	22µM*	3%	-33%	3.5µM*	-16%	u	x	Pol kappa inh-2=30*
Oc1c(Br)cc(/C=N/Nc2ccc(Cl)nn2)cc1Br	22µM*	50µM*	45µM*	u	u	x	85*
Cn1nnnc1SCC1=C(C(=O)O)N2C(=O)C(NC(=O)Cn3nc(C(F)F)cc3C3CC3)C2SC1 (stereo not given)	20µM*	18µM*	-11%[11.6 µM]	35µM*	u	x	u
CN1CCN(C(=O)CCn2c(=O)c3cccn3c3cccnc32)CC1	-1%	-19%	-1%	27%	-6%	x	x
SMILES	Pol eta inh-1	Pol beta inh	WRN inhibitor	POLI inh	Pol kappa inh-1	L3MBTL1 inh	Pol eta inh-2	others
Oc1ccc(Cc2ccccc2)c2cccnc12	-18%	x	8%	-16%	-5%	x	x
CCOC(=O)/C=C1/SCC(=O)N1Cc1ccc(Br)cc1	-10%	x	5%	-14%	-4%	x	x
Cc1ccc(S(=O)(=O)N2[C@@H](c3ccc(C(C)(C)C)cc3)C(C(=O)O)=CC[C@H]2c2cccc(Cl)c2)cc1	89µM*	x	71µM*	u	u	-10%	u	Pol kappa inh-2=67*
CCCCn1c(=N)n(CC(=O)c2ccc(Br)s2)c2ccccc21	-13%	4%	-10%	31%	-2%	-2%	x
O=C(O)C1CN(c2nc(Cl)ccc2[N+](=O)[O-])C1	20µM*	35µM*	-13%	15%	-9%	u	30*	Pol kappa inh-2=67*
N#Cc1ccccc1OCC(=O)N1CC(=O)Nc2ccccc21	-1%	x	2%	x	x	x	x
Cc1cccc2cc(/C=N/NC(=O)c3ccccc3O)c(Cl)nc12	u	28µM*	u	-14%	-3%	-2%	u

Screens as filed in PubChem BioAssay.
